SKKanGAS inh: blocks kanamycin growth of S. pyogenes SKKanGAS strain | BacTiter-Glo, 6 h | inhibition, % at 7.5 µM | actives 1.3% (n = 300,000);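 active = mean replicate score, as percent of positive control median, at least 50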;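 also: strain carries kanamycin resistance gene driven by streptokinase promoter and grows in 40 µg/ml kanamycin; loss of luminescence reflects streptokinase promoter inhibition or plain growth inhibition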
TIM10 inh: TIM10 yeast growth inhibition; S. cerevisiae TIM10 strain growth, BacTiter-Glo luminescence, 24 h; inhibition, % at 10 µM; actives 1.4% (n = 330,000);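 active = inhibition of 40% or more at the single tested concentration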;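 also: wild-type TIM10 isogenic control strain grown at permissive 25 °C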
PfHsp90 yeast 2: reduces growth (ATP signal) of yeast expressing P. falciparum Hsp90; S. cerevisiae expressing PfHsp90, BacTiter-Glo ATP, 48 h; yeast lacking PDR1 and PDR3 efflux regulators; inhibition, % at 9.4 µM; actives 0.32% (n = 310,000); AID 504621;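 active = every replicate shows inhibition above about 80%, whatever the replicate mean, limit read from the data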
V-ATPase pHluor: regulators of yeast V-ATPase proton transport; S. cerevisiae, pHLuorin cytosolic pH fluorescence; response, % at 10 µM; actives 0.37% (n = 350,000); in the data active = response mostly above about 7.3%, no sharp cut-off; inactive = mostly below about 5.4%; also: actives read high
tim23-1 inh: inhibits growth of tim23-1 mutant yeast. actives 1.3% (n = 330,000). S. cerevisiae tim23-1 growth, BacTiter-Glo luminescence, 24 h. inhibition, % at 20 µM. AID 463212;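 active = growth inhibition of the mutant yeast at or above 50%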;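 also: temperature-sensitive mutant grown at 25 °C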
tim10-1 inh: inhibits growth of tim10-1 mutant yeast; S. cerevisiae tim10-1 ts strain growth, BacTiter-Glo, 24 h; inhibition, % at 20 µM; actives 2.2% (n = 330,000);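 active = inhibition of at least 40%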;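 also: mutant grown at 25 °C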
V-ATPase pH SP: yeast V-ATPase proton transport regulation; response, % at 10 µM; S. cerevisiae pHLuorin cytosolic pH; actives 2% (n = 980); shares compounds with V-ATPase pHluor; in the data active = response above about 24%
Hits are given with their value; – = inactive; · = no result given. Shown are actives, neighbours in structure and some others; about 4.6% of the full set was active somewhere.

SMILES	SKKanGAS inh	TIM10 inh	PfHsp90 yeast 2	V-ATPase pHluor	tim23-1 inh	tim10-1 inh	V-ATPase pH SP
CCC(CC)c1nnc(NC(=O)Oc2ccccc2)s1	–	–	–	17	–	–	–
O=C(NC1CC2CCCC(C1)N2C(=O)Nc1ccccc1F)C1CC1 (stereo not drawn)	–	–	–	–	–	–	·
Cc1cccc(C(=O)Nc2ccnc(-c3ccncc3)n2)c1	–	–	–	8.5	–	–	–
COc1cc(NC(=O)Cn2cnc3c(NCc4ccccc4)ncnc32)cc(OC)c1OC	·	–	–	11	–	–	–
CCN1CCN(C(=S)NC(=O)/C=C/c2cccs2)CC1	–	–	–	–	–	–	·
CC1(C)CC(NC(=O)C(Cl)(Cl)Cl)CC(C)(C)N1	–	–	–	–	–	–	·
Cc1nn(Cc2ccccc2)c(Cl)c1/C=C/C(=O)OC(C(=O)NC(N)=O)C(C)C (stereo not drawn)	–	–	–	–	–	–	·
CC1=C(C(=O)Nc2ccccc2)C(c2cccc([N+](=O)[O-])c2)Nc2nc3ccccc3n21 (stereo not drawn)	–	–	–	17	–	–	–
CCn1cc(C(=O)N[C@@H](CCSC)C(=O)NCCCOC)c(=O)c2cc3c(cc21)OCO3	–	–	–	–	–	–	·
CCOC(=O)c1c(C)[nH]c(C(=O)COC(=O)c2cnc(C)cn2)c1C	–	–	–	11	–	–	–
C(=C\c1nnc(-c2cccs2)o1)/c1ccccc1	–	–	–	13	–	–	–
C/C(=N\NC(=S)NC1CCCCC1)c1ccc(C#N)cc1	–	–	–	–	–	–	·
CCc1ccc(CN(C)C(=O)CCc2nnc(COc3ccccc3)o2)cc1	–	–	–	–	–	–	·
CC(CN1CCOCC1)OC(=O)Cc1ccc(Cl)cc1 (stereo not drawn)	–	–	–	11	–	–	–
COc1ccc(OC(=O)COc2ccccc2C)cc1	–	–	·	–	–	–	·
CCC1Oc2ccccc2N(CC(=O)NCc2cccs2)C1=O (stereo not drawn)	–	–	–	12	–	–	–
CCc1nc(C)cn1S(=O)(=O)c1cc(C)c(OC)cc1C	–	–	–	–	–	–	·
O=C(NC(=S)Nc1cccc(S(=O)(=O)NC2=NCCC2)c1)c1cc(-c2ccco2)nc2ccccc12	–	–	–	13	–	–	–
CC(C)(C)c1nn(-c2ccccc2)c2[nH]c(=O)c(CNCc3ccco3)cc12	–	–	–	–	–	–	·
O=C(COC(=O)c1ccc([N+](=O)[O-])s1)Nc1ccc(Cl)cn1	–	–	–	–	–	–	·
COc1ccccc1CNC(=O)COC(=O)c1ccc(-n2cnnn2)cc1	–	–	–	–	–	–	·
COc1ccc(C)cc1NC(C)C(=O)NC(=O)NC1CCCCC1 (stereo not drawn)	·	–	–	–	–	–	·
COCOCCn1cc(CN2CCS(=O)(=O)N(Cc3ccc(-c4ccc(OC)cc4)cc3)C(C(C)C)C2=O)nn1 (stereo not drawn)	·	·	·	–	·	·	·
O=C(OCc1nnc(-c2ccccc2)o1)c1cc(=O)c2ccccc2o1	–	–	–	–	–	–	·
O=C(O)c1ccc2c(c1)C1C=CCC1C(c1cc3c(cc1Br)OCO3)N2 (stereo not drawn)	–	–	–	–	–	–	·
SMILES	SKKanGAS inh	TIM10 inh	PfHsp90 yeast 2	V-ATPase pHluor	tim23-1 inh	tim10-1 inh	V-ATPase pH SP
CSCCC(NC(=O)c1ccco1)C(=O)N1CCN(c2ccccc2O)CC1 (stereo not drawn)	·	·	–	–	·	·	·
COc1ccc(N(C(=O)c2ccco2)C(C(=O)NC2CCCC2)c2ccncc2)cc1 (stereo not drawn)	–	–	–	–	–	–	·
O=C(Nc1ccncc1)c1ccc(Cl)cc1	–	–	–	–	–	–	·
COc1ccc(S(=O)(=O)NCC2CCCO2)cc1NC(=O)c1ccccc1 (stereo not drawn)	–	–	–	7.5	–	–	–
COc1cccc(NC(=S)NNC(=O)c2ccccc2OC(F)F)c1	–	–	–	9.4	–	–	–
O=Cc1cn(-c2ccccc2)nc1-c1cccc([N+](=O)[O-])c1	·	·	·	–	·	·	·
O=C(CSc1nnc(-c2ccccc2)o1)OCc1ccccc1	–	–	–	–	–	–	–
O=C(c1cccnc1)N1CCN(Cc2ccc3ccccc3c2)CC1	–	–	–	10	–	–	–
Nc1cccc(P(=O)(c2ccccc2)c2ccccc2)c1	–	–	–	9.6	–	–	–
CCOCCCn1c(=S)[nH]c2cc(C(=O)NC3CCCC(C)C3C)ccc2c1=O (stereo not drawn)	–	–	–	–	–	–	·
Cc1ccc(NC(=O)c2ccc([N+](=O)[O-])o2)cc1C	–	–	–	–	–	–	·
COCCNC(=O)c1cc(S(=O)(=O)N2CCOCC2)ccc1SCc1cccc(OC)c1OC	–	–	–	–	–	–	·
Cc1ccc(-c2cc(-c3ccccc3)no2)c(O)c1	–	·	–	–	·	·	·
CCN1C(=O)C(CC(=O)Nc2ccc(OC)cc2)N(CCCN2CCN(c3ccc(F)cc3)CC2)C1=S (stereo not drawn)	–	–	–	13	–	–	–
Cc1ccc(C)c(/C=N/n2cc(-c3ccccc3)[nH]c2=S)c1	–	–	–	–	–	–	·
COCCN(C(=O)c1ccc(N2CCCC2=O)cc1)c1c(N)n(CC(C)C)c(=O)[nH]c1=O	·	–	·	–	–	–	·
Cc1c(N=O)c(-c2ccccc2)n(O)[n+]1[O-]	·	·	·	–	·	·	·
Cc1ccc(/C=C/c2nnc(-c3ccccc3)o2)cc1	–	–	–	–	–	–	·
CC(C)Cc1nc2ccccc2n1CCc1ccccc1	–	–	–	–	–	–	·
COc1ccc(CCCC(=O)N/N=C\c2cccs2)cc1	–	–	–	8.6	–	–	–
C(=N\Nc1nc2ccccc2[nH]1)/c1ccc2c(c1)OCO2	–	·	–	–	·	·	·
Nc1cc(C(=O)OCC(=O)N2CCC(Cc3ccccc3)CC2)ccc1Cl	·	–	–	–	–	–	·
COC(=O)C1=C(C)NC(C)=C(C(=O)OC)C1C(=O)OCC(=O)N1CCCCC1C (stereo not drawn)	·	–	–	–	–	–	·
CN(C)c1ccc(C=C2C=Cc3ccccc32)cc1	·	·	–	12	·	·	–
CCOc1ccc(-n2c(SCC(=O)NCc3ccco3)nc3c([nH]c4ccccc43)c2=O)cc1	–	–	–	10.0	–	–	–
SMILES	SKKanGAS inh	TIM10 inh	PfHsp90 yeast 2	V-ATPase pHluor	tim23-1 inh	tim10-1 inh	V-ATPase pH SP
Cc1ccc(CN2CCNC(=O)C2CC(=O)N(C)CCc2ccccc2)cc1 (stereo not drawn)	–	–	·	11	–	–	–
Cc1cc(NC(=O)CCC(=O)N(CC(=O)NC2CCCC2)Cc2ccc3c(c2)OCO3)no1	–	–	–	9.7	–	–	–
CCOC(=O)c1ccc(NC(=S)NC(=O)COc2ccccc2)cc1	–	–	–	65	–	–	–
COCCCn1c(C(=O)NCCN2CCOCC2)cc2c(=O)n3cccc(C)c3nc21	–	–	–	8.2	–	–	–
CCOc1ccc(-c2nnc(SCC(=O)NC3CC3)o2)cc1	·	–	–	10.0	–	–	–
O=C(CCNC(=O)c1ccccc1)NNC(=O)COc1ccccc1Cl	·	–	–	8.2	–	–	–
CCOC(=O)c1c(NC(=O)C2C3CCC(O3)C2C(=O)O)sc(C)c1-c1ccc(F)cc1 (stereo not drawn)	–	–	–	–	–	–	·
Cc1cccc(CN2CCN(C(=O)CN(C)C(C)C(=O)Nc3ccc(C(N)=O)cc3)CC2)c1 (stereo not drawn)	·	–	–	–	–	–	·
